Results from publication PMC4336329 (PLoS ONE, 2015).
In all, about 310,000 compounds went through this assay and about 14,000 (4.5%) showed an effect of 50% or more. The effect is printed as a negative number. This is one part of a sample in which strong results are shown more often than they occur.

target: human ether-à-go-go-related gene (hERG) potassium channel (human, UniProt Q12809); assay: primary screen, population patch clamp on CHO cells stably expressing hERG; higher = less effect of the substance
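Also: peak tail current of the secondary pulse compared with the same well before compound.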

Chain of human ether-à-go-go-related gene (hERG) potassium channel (Q12809 whole entry, looked up): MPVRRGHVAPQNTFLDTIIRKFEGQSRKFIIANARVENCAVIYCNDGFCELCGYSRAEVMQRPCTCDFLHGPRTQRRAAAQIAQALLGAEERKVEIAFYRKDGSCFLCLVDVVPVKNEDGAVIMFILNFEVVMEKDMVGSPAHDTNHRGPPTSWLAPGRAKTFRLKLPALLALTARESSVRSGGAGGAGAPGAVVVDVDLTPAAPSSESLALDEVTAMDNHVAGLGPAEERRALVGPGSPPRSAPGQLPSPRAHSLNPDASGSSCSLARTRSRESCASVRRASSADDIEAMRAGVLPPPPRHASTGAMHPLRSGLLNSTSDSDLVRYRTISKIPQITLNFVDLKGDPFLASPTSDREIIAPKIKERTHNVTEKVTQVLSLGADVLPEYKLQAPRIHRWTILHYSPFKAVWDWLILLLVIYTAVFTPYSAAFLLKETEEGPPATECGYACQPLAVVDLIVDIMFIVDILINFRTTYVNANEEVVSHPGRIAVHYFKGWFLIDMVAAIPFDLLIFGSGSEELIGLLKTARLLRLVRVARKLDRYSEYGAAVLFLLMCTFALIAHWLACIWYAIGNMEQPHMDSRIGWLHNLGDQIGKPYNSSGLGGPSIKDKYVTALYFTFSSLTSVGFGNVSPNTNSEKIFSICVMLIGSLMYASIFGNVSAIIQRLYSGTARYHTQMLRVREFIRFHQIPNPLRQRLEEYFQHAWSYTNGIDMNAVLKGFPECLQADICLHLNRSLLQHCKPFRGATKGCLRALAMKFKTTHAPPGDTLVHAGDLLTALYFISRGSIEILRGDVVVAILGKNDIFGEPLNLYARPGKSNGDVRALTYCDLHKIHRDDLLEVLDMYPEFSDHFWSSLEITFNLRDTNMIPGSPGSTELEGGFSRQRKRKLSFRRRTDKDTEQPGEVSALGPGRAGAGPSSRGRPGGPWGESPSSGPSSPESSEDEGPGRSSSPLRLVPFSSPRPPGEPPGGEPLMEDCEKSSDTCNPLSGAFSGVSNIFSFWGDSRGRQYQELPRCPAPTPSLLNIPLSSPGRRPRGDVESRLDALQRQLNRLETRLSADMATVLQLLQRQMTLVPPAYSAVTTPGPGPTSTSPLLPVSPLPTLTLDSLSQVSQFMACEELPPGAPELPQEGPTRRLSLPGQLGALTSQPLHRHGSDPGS

Row | Structure (SMILES) | hERG current change (%, negative = inhibition) at 10uM [%]
1 | COc1ccc(NC(=O)C/C(C)=N/NC(=O)c2cccs2)c([N+](=O)[O-])c1 | -54.4
2 | Cc1nn(CC(O)Cn2c3c(c4ccccc42)CCN(C)C3=O)c(C)c1Br (stereo not shown) | -17.5
3 | CN(C)CCCN(C(=O)c1ccc(S(=O)(=O)N2CCOCC2)cc1)c1nc2ccc(F)cc2s1.Cl | -58.7
4 | COc1ccccc1CNC(=O)CSc1ccc(Br)cc1 | -3.01
5 | CC1(C)CC(=O)C(C=Nc2ccc(Cl)cn2)=C(O)C1 | 11.6
6 | COC(=O)c1ccc(NC(=O)CSc2nc(N)c(NC(=O)c3ccc(Br)o3)c(=O)[nH]2)cc1 | 20.8
7 | O=C1CCCN1CCCNc1ncnc2c1[nH]c1ccc(Cl)cc12 | -29.4
8 | CN(C)CCCN(C(=O)c1ccc(S(=O)(=O)N2CCc3ccccc32)cc1)c1nc2c(Cl)cccc2s1.Cl | -27.6
9 | CCc1cccc(NC(=O)COc2ccccc2)c1 | -8.01
10 | Cc1ccoc1C(=O)NCCNc1ccc(Cl)cc1[N+](=O)[O-] | -30.5
11 | Cc1cc(C)nc(-n2nc(C)c(Sc3ccc(F)cc3)c2N)n1 | -61.7
12 | O=C(C[n+]1ccn(CCCNP2(=O)C=C(c3ccccc3)OC(c3ccccc3)=C2)c1)c1cccs1.[Br-] | -44.7
13 | O=C(COC(=O)c1ccc(S(=O)(=O)C(F)F)cc1)Nc1ccccc1C(=O)NC1CC1 | 11.5
14 | Cc1ccc(C(=O)N/C(=C/c2ccc(-c3cc(C(F)(F)F)ccc3Cl)o2)C(=O)NCc2cccnc2)cc1 | -1.72
15 | OCC1(Cc2ccccc2C(F)(F)F)CCN(Cc2ccncc2)CC1 | -13.8
16 | COc1ccc(-c2nc3c4ccccc4ccn3c2CN2CCCCC2)cc1OC.Cl | 0.736
17 | CCN(CC)CCNC(C(=O)Nc1cccc(C(C)=O)c1)c1ccccc1.O=C(O)C(=O)O (stereo not shown) | -79.1
18 | O=C(Cc1ccc(S(=O)(=O)N2CCCC2)s1)NC1CCCCCC1 | -31.4
19 | CCCCCCN=C(C)c1ccccc1O | 20.2
20 | CC(=O)C1=C(C)NC(SCC(=O)c2ccc(Cl)c(Cl)c2)=C(C#N)C1c1ccco1 (stereo not shown) | 5.27
21 | COc1cc(/C=C(/C(=O)c2cccs2)c2nc3ccccc3[nH]2)ccc1O | -22.2
22 | Cc1ccc(NC(=O)c2ccco2)c(NC(=O)c2ccccc2C)c1 | 17.9
23 | Cc1ccc(NS(=O)(=O)c2cc(C(=O)NCc3ccccn3)ccc2Cl)cc1C | -47

Row | Structure (SMILES) | hERG current change (%, negative = inhibition) at 10uM [%]
24 | CCN(C(=O)COC(=O)c1cc(-c2ccccc2)nn1-c1ccccc1)C1CCS(=O)(=O)C1 (stereo not shown) | -12.8
25 | Cc1nc2ccccc2c(C)c1CC(=O)N(C)CC(=O)Nc1cccc(F)c1 | -55.9
26 | O=[N+]([O-])c1ccc(-n2nnnc2-c2ccccc2)cc1 | -21.3
27 | S=C(NCCc1ccccc1)Nc1ccc(Br)cn1 | 3.98
28 | COc1cc(CCC(=O)N2CCN(c3ccc(N4CCOCC4)nn3)CC2)cc(OC)c1OC | -9.65
29 | Cc1cccc(N2CC(C(=O)O)CC2=O)c1 (stereo not shown) | -15.2
30 | CN(C)c1ccc(-c2nnn(CC(=O)Nc3ccccc3N3CCOCC3)n2)cc1 | -15.1
31 | O=C1CCN(CCc2ccccc2)CCN1[C@H](COc1ccccc1)c1ccccc1 | -75.9
32 | COc1ccc(C(=O)N/C(=C/c2ccc(Cl)cc2)C(=O)NCc2ccncc2)cc1 | -65.4
33 | C/C(=N\NC(=O)CNC(=O)c1ccc(Br)cc1)c1ccco1 | 5.38
34 | Cc1cc(SCC(=O)OCC(=O)N(C)C2CCS(=O)(=O)C2)c(C)cc1Br (stereo not shown) | -73.1
35 | Cc1cccn2c(=O)c3cc(C(=O)N4CCOCC4)n(C)c3nc12 | -32.1
36 | CCOc1cc(CNCC2CCCN2CC)cc(Cl)c1OC.Cl (stereo not shown) | -18
37 | COc1ccc(N2CCN(C(=O)c3ccc(CS(=O)(=O)c4ccccc4C)o3)CC2)cc1 | -21.5
38 | O=C(Nc1ccc(F)c(Cl)c1)c1ccc2c(=O)n3c(nc2c1)CCCCC3 | -36.6
39 | Cc1cc(=O)n(Cc2ccccc2)c2ccccc12 | 4.79
40 | CCN1C(=O)N[C@H](c2ccccc2)C(C(C)=O)=C1C | 8.38
41 | O=C(CSc1nc2cc([N+](=O)[O-])ccc2n1-c1ccc(F)cc1)NC1CCS(=O)(=O)C1 (stereo not shown) | -52.6
42 | CC(C)Cn1c(CCCNC(=O)c2ccc(F)cc2)nc2ccccc21 | -50.3
43 | CCN1CCCC1CNC(=O)C(=O)NC(C)c1ccccc1 (stereo not shown) | 13
44 | CC(C)Oc1ccc(C(=O)N2CCN(C(=O)c3ccco3)CC2)cc1 | -29.6
45 | O=C(Cc1ccccc1)NC(NC(=O)Cc1ccccc1)c1cccc([N+](=O)[O-])c1 | 4.27
46 | COc1ccc(/C=C(\NC(=O)c2ccccc2)C(=O)N2CCN(C)CC2)cc1 | -76.3

Row | Structure (SMILES) | hERG current change (%, negative = inhibition) at 10uM [%]
47 | Cc1ccccc1C(=O)N/N=C/c1ccccn1 | 5.6
48 | Cc1ccc(C(=O)Nc2ccc(S(=O)(=O)N3CCN(C)CC3)cc2)o1 | 5.28
49 | Fc1cnc(Cl)nc1N1CCN(c2ccccc2)CC1 | -17.4
50 | Cc1ccc(/C=N/N2CCN(c3ccccn3)CC2)cc1 | 2.68
51 | CC(=O)Nc1ccc(N2CCc3c(C)c(C#N)c4nc5ccccc5n4c32)cc1 | 8.55
52 | CCOC(=O)N1CCN(C(=O)CCN2C(=O)COc3ccccc32)CC1 | 0.87
53 | COc1ccc(C(c2nnnn2Cc2ccc(F)cc2)N2CCN(c3ccccc3)CC2)cc1 (stereo not shown) | -4.37
54 | O=S(=O)(c1ccc2c(c1)OCCO2)N1CCN(Cc2ccc3c(c2)OCO3)CC1 | 3.98
55 | Cc1c(Cl)c([N+](=O)[O-])nn1CCCC(=O)N1CCN(c2ccccc2)CC1 | -58
56 | NC(=O)NN=C1C2CCCC1C(c1ccccc1)NC2c1ccccc1 (stereo not shown) | -7.17
57 | COc1ccc(C(=O)C2CCCN(C(=O)C3CCOCC3)C2)c(C)c1 (stereo not shown) | 27
58 | CCCNC(=O)N1[C@H]2CC[C@@H]1C(C(=O)OC)=C(c1ccc(F)cc1OCc1ccccc1)C2 | -23.3
59 | COCCn1c(SCC(=O)Nc2cccnc2Cl)nc2cc(Cl)ccc2c1=O | -29.6
60 | CCOC(=O)c1ccc(NC(=O)Cn2c(=O)oc3ccccc32)cc1 | 10.9
61 | O=S(=O)(CCN1CCOCC1)c1ccccc1 | 8.81
62 | Cc1cc(C)cc(NC(=O)CCCn2nc(C)c3c(C)n(-c4ccccc4)nc3c2=O)c1 | -4.07
63 | CCCNC(=O)c1ccc(N2CCC3(CC2)CC(c2cccc(Br)c2)=NO3)c([N+](=O)[O-])c1 | -14.2
64 | C=CCn1c(SCC(=O)NC2CCCC2)nc2c([nH]c3ccccc32)c1=O | -40.8
65 | CCN(CC(=O)NCc1ccc(F)cc1)C(=O)CN1CCN(c2ccc(OC)cc2)CC1.O=C(O)C(=O)O | -61.9
66 | Cn1c(=O)[nH]c(=O)c2c1nc(N1CCCCCC1)n2CCCSc1nc2ccccc2o1 | -38.3
67 | COc1ccc(N2CCOCC2)c(NC(=O)c2cccnc2)c1 | 12.8
68 | O=C(c1cc([N+](=O)[O-])ccc1N1CCOCC1)N1CCN(c2ccc([N+](=O)[O-])cc2)CC1 | -79.8
69 | O=C1CC(c2cccc(Cl)c2)CC(O)=C1C=NC1CCCC1 (stereo not shown) | -59.8

Row | Structure (SMILES) | hERG current change (%, negative = inhibition) at 10uM [%]
70 | CC(=O)Nc1c(O)nc(SCC(=O)Nc2cccc(C)c2)[nH]c1=O | 14.8
71 | O=C(O)c1cc(-c2ccccc2)nn1CC1CC(c2cccnc2)=NO1 (stereo not shown) | 6.86
72 | N#Cc1ccc(OCCN2C(=O)NC3(CCSC3)C2=O)cc1 (stereo not shown) | -57.2
73 | Cc1cccc(C)c1Nc1nnc(SCC(=O)NC2CCS(=O)(=O)C2)s1 (stereo not shown) | 1.96
74 | COc1ccc(OC)c(CNn2c(-c3cccc(C)c3)nc3ccccc3c2=O)c1 | 6.92
75 | COc1cc(OC)cc(C(=O)NC(C(=O)Nc2ccc3c(c2)CCC3)C(C)C)c1 (stereo not shown) | -1.96
76 | COc1ccc(NC(=O)CN2CCN(CC(=O)Nc3ccc(F)cc3)CC2)c(OC)c1 | -80.4
77 | O=C(Nc1ccc2oc(-c3cccnc3)nc2c1)c1ccco1 | -33.2
78 | COC(=O)CNC(=O)c1ccccc1C | 11.2
79 | O=C(NCCNc1ccnc2cc(Cl)ccc12)c1ccccc1F | -66.4
80 | Cc1nn(Cc2ccc(Cl)cc2)c(C)c1NC(=O)c1cc(-c2ccc3c(c2)OCO3)on1 | -3.11
81 | COc1ccc2nc(C)cc(Nc3cccc(C(=O)O)c3)c2c1 | 21.7
82 | O=C(NNS(=O)(=O)c1ccc(CCCl)cc1)C(O)(c1ccccc1)c1ccccc1 | -55.9
83 | Clc1ccc(CNc2nnnn2-c2ccccc2)c(Cl)c1 | 20.7
84 | O=C(NCCCN1CCCC1)Nc1ccccc1[N+](=O)[O-] | 18.1
85 | CC(C(=O)OCC(=O)Nc1ccc2c(c1)OCO2)N1C(=O)c2ccccc2C1=O (stereo not shown) | -12.4
86 | Cl.O=[N+]([O-])c1ccc(CN2CCN(c3ccc4ccccc4n3)CC2)cc1 | -12.1
87 | O=C(/C=C/c1ccc([N+](=O)[O-])cc1)N1CCN(c2ccccc2F)CC1 | -34.2
88 | COc1ccc2c(c1)c(=O)oc1c(C)c(OCc3cc(C(=O)O)oc3C)ccc12 | 22.5
89 | O=C(NCc1cccnc1)/C(=C/c1ccc(-c2cccc(Cl)c2)o1)S(=O)(=O)c1ccccc1 | -26.2
90 | O=C(Cn1ncc2c3ccccc3n(Cc3ccc(F)cc3)c2c1=O)N1CCN(c2ncccn2)CC1 | -16.2
91 | CCC1C2CC3C4N(C)c5ccccc5C45CC(C2C5O)N3[C@@H]1O (stereo partly shown) | -28.5
